In PubChem BioAssay:
For some assays here: Potency and affinity values are given separately. Active and inactive are the calls of the source. Unless noted, how the calls were made is not given here.

Columns and labels:
[1] = antimalarial activity against Dd2 strain (AID 2302;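 active means growth inhibition above 50% at the single 2 µM test dose, taken to imply half-maximal potency below 2 µM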;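 further: 0% = DMSO untreated growth and 100% = chloroquine plus artemisinin killed control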); settings: P. falciparum Dd2 in RBCs, LDH growth readout, 72 h; at 2 µM; hits give high values
[2] = HepG2 cytotoxicity, primary screen, cytotoxicity control for P. falciparum antimalarial project, cell-based, ATP luminescence (AID 2303;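 active means inhibition above 50%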;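 further: 0% = DMSO wells and 100% = digitonin-killed cells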); settings: HepG2 viability, 24-48 h, at 10 µM, hits give high values
[3] = target: L-lactate dehydrogenase (Plasmodium falciparum (isolate CDC / Honduras)) (UniProt Q27743); test: PfLDH activity inhibition – cell lysate, 3D7 strain, counter-screen for P. falciparum growth inhibition project (AID 2304);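 further: 0% = vehicle and 100% = reference inhibitor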; settings: P. falciparum 3D7 crude extract, LDH APAD/NBT absorbance; at 2 µM; hits give high values
[4] = inhibition of 3D7 malaria parasite growth – strain 3D7 (AID 2306);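 further: 0% = DMSO wells and 100% = chloroquine plus artemisinin control wells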; settings: P. falciparum 3D7 erythrocytic growth, LDH absorbance, 72 h; at 2 µM; hits give high values
[5] = target: Calcium-dependent protein kinase 1 (Plasmodium falciparum (isolate 3D7)) (UniProt P62344); test: PfCDPK1 kinase inhibitors, biochemical, TCAMS library (AID 1159585; cut-off not given, nearly all actives have IC50 up to about 0.98 µM;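 further: inhibitors leave more ATP so luminescence rises with inhibition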); settings: recombinant PfCDPK1, Kinase-Glo ATP depletion luminescence
[6] = target: Plasmodium falciparum protein kinase 6 (PK6, PF3D7_1337100) (UniProt Q8IDW1); test: PfPK6 kinase inhibitors, biochemical, TCAMS library (AID 1159586); settings: recombinant PfPK6, Kinase-Glo ATP depletion luminescence
[7] = target: Protein kinase 7 (PK7), Plasmodium falciparum 3D7 (PF3D7_0213400) (UniProt Q7YTF7); test: inhibition of Plasmodium PK7 catalytic activity – biochemical, TCAMS antimalarial set, Kinase-Glo luminescence (AID 1159587); settings: recombinant PfPK7, Kinase-Glo ATP depletion luminescence
[8] = target: Calcium-dependent protein kinase 4 (Plasmodium falciparum (isolate 3D7)) (UniProt Q8IBS5); test: PfCDPK4 kinase inhibitors, biochemical, TCAMS library (AID 1159588; cut-off not given, nearly all actives have IC50 up to about 0.91 µM); settings: recombinant PfCDPK4, Kinase-Glo ATP depletion luminescence
Calcium-dependent protein kinase 4 (Plasmodium falciparum (isolate 3D7)), sequence (Q8IBS5 whole entry, looked up): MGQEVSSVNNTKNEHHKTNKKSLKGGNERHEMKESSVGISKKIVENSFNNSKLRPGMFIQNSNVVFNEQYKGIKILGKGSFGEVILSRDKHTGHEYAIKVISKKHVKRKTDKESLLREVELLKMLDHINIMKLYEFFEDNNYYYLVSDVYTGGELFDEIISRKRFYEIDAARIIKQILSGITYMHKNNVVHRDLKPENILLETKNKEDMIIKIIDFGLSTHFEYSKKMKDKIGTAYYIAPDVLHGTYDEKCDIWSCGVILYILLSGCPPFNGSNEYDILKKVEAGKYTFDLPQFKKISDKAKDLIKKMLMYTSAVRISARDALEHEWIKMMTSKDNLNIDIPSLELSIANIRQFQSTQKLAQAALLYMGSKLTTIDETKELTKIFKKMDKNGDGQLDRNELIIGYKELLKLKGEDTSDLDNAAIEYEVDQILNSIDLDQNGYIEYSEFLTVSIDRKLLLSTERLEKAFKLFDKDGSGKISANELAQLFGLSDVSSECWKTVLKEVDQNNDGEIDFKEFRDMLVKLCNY

L-lactate dehydrogenase (Plasmodium falciparum (isolate CDC / Honduras)), sequence (Q27743 whole entry, looked up): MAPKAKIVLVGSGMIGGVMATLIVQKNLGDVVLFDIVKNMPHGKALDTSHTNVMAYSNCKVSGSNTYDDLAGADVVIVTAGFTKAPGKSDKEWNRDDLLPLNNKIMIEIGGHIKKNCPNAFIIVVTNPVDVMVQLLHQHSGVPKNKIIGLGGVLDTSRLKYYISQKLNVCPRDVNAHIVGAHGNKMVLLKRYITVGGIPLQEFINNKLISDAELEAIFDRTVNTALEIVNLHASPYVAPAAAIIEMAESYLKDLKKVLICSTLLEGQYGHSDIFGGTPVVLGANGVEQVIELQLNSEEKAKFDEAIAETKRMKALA
Plasmodium falciparum protein kinase 6 (PK6, PF3D7_1337100), sequence (Q8IDW1 1-305): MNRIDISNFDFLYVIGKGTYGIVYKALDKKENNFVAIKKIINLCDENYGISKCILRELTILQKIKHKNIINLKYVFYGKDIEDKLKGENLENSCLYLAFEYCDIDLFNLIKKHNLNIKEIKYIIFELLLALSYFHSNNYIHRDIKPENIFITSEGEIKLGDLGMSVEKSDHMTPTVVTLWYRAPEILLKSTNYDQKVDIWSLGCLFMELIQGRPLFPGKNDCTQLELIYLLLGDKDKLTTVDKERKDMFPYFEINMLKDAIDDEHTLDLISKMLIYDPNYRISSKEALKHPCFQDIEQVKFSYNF
Calcium-dependent protein kinase 1 (Plasmodium falciparum (isolate 3D7)), sequence (P62344 whole entry, looked up): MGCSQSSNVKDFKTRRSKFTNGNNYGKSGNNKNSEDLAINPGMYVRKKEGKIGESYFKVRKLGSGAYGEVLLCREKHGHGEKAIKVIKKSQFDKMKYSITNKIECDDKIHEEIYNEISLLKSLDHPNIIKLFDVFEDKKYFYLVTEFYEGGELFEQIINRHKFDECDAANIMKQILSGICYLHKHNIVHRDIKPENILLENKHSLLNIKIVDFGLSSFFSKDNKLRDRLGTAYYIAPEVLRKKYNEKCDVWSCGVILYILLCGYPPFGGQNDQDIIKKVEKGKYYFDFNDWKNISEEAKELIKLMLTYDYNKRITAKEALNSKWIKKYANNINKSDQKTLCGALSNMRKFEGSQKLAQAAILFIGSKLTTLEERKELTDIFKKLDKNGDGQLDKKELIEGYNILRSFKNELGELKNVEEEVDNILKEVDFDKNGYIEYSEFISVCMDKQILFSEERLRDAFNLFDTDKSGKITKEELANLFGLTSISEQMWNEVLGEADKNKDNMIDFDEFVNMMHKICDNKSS
Protein kinase 7 (PK7), Plasmodium falciparum 3D7 (PF3D7_0213400), sequence (Q7YTF7 1-343): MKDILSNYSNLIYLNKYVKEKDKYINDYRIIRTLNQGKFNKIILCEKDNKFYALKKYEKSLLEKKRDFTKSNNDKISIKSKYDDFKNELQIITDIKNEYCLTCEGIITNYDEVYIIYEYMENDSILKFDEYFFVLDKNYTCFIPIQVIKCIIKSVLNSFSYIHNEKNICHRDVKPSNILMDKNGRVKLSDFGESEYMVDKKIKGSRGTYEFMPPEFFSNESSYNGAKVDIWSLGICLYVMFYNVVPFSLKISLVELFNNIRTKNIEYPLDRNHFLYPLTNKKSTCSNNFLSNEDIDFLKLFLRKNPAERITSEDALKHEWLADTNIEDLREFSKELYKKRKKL

CC[C@H](C)CNC(=O)c1cccc(-c2cccc(CNCC3CNCCCO3)c2)n1 (some centres not stated)
inactive: inhibition [2] 15% | inhibition [3] 1% | outcome [5] | outcome [6] | outcome [7] | outcome [8]
active: growth inhibition [1] 54% | growth inhibition [4] 91%

CNCCNCc1ccc(-c2ccc(-c3nc4ccc(C(F)(F)F)cc4[nH]3)s2)cc1
inactive: inhibition [2] 30% | inhibition [3] -2% | outcome [5] | outcome [6] | outcome [7] | outcome [8]
active: growth inhibition [1] 100% | growth inhibition [4] 99%

CC(=O)Oc1ccc(C(=O)Oc2ccccc2C#CC#N)cc1OC(C)=O
active: growth inhibition [1] 61% | growth inhibition [4] 93%
inactive: inhibition [2] 23% | inhibition [3] -1% | outcome [5] | outcome [6] | outcome [7] | outcome [8]

Cc1cc(N[C@@H](Cc2ccccc2)C(=O)NCc2cccs2)nc(NCCc2cccnc2)n1
active: growth inhibition [4] 84%
inactive: growth inhibition [1] 38% | inhibition [2] 10% | inhibition [3] -4% | outcome [5] | outcome [6] | outcome [7] | outcome [8]

COc1ccc2nccc([C@@H](O)CNCCCN(C)CCOc3cc(F)cc(F)c3)c2c1
active: growth inhibition [1] 58% | growth inhibition [4] 99%
inactive: inhibition [2] 11% | inhibition [3] -1% | outcome [5] | outcome [6] | outcome [7] | outcome [8]

COc1ccc(C(=O)CCC(=O)N(Cc2ccc(-c3ccc(CNCCc4ccccc4)cn3)cc2)C(C)CN(C)C)cc1F (configuration not stated)
inactive: inhibition [2] 20% | inhibition [3] -4% | outcome [5] | outcome [6] | outcome [7] | outcome [8]
active: growth inhibition [1] 57% | growth inhibition [4] 98%

O=C(NCc1cccs1)[C@H](Cc1ccccc1)Nc1ccnc(NCCc2ccccc2)n1
inactive: inhibition [2] -1% | inhibition [3] -2% | outcome [5] | outcome [6] | outcome [7] | outcome [8]
active: growth inhibition [1] 59% | growth inhibition [4] 85%

Cc1c(-c2cccc(CNCCc3ccc(Cl)cc3)c2)cnc(N)c1C
active: growth inhibition [4] 87%
inactive: growth inhibition [1] 30% | inhibition [2] 9% | inhibition [3] -5% | outcome [5] | outcome [6] | outcome [7] | outcome [8]

CC(=O)C1=NN(c2ccc(Cl)cc2)C(c2cccs2)N1c1ccccc1 (configuration not stated)
inactive: inhibition [2] -3% | inhibition [3] 3% | outcome [5] | outcome [6] | outcome [7] | outcome [8]
active: growth inhibition [1] 70% | growth inhibition [4] 88%

O=C(Nc1ccc(Cn2ncc(N3CCNCC3)c(Cl)c2=O)cc1)Nc1ccc(-c2ccccc2)cc1
active: growth inhibition [4] 98%
inactive: growth inhibition [1] 33% | inhibition [2] 29% | inhibition [3] -1% | outcome [5] | outcome [6] | outcome [7] | outcome [8]

Cc1nc(N)nc(N)c1OCCCOc1cccc(Cl)c1Cl
inactive: inhibition [3] -2% | outcome [5] | outcome [6] | outcome [7] | outcome [8]
active: growth inhibition [1] 95% | inhibition [2] 59% | growth inhibition [4] 93%

CCN(CC)CCN(Cc1ccc(-c2ccc(C#N)cc2)cc1)C(=O)Cn1c(CCc2cccc(F)c2F)nc(=O)c2ccccc21
inactive: growth inhibition [1] 46% | inhibition [2] 31% | inhibition [3] -1% | outcome [5] | outcome [6] | outcome [7] | outcome [8]
active: growth inhibition [4] 100%

COc1ccc(S(=O)(=O)Nc2cc(Br)cc3c2OCCC3)cc1N1CCN(C(=O)C(Cl)(Cl)Cl)CC1
active: growth inhibition [1] 51% | growth inhibition [4] 90%
inactive: inhibition [2] 4% | inhibition [3] -2% | outcome [5] | outcome [6] | outcome [7] | outcome [8]

COc1ccc2nccc([C@@H](O)CN3CCC(NC(=O)Cc4cccc5c(Br)cccc45)CC3)c2c1
inactive: growth inhibition [1] 34% | inhibition [2] 15% | inhibition [3] -3% | outcome [5] | outcome [6] | outcome [7] | outcome [8]
active: growth inhibition [4] 99%

COc1ccc2nccc(N3CCN(CCNCc4ccc5c(n4)NC(=O)CO5)CC3)c2c1
inactive: growth inhibition [1] 5% | inhibition [2] 18% | inhibition [3] 5% | outcome [5] | outcome [6] | outcome [7] | outcome [8]
active: growth inhibition [4] 92%

O=C(/C=C/c1ccc(Cl)c(Cl)c1)N1CCC(CCN2CCC(c3c[nH]c4ccccc34)CC2)CC1
inactive: growth inhibition [1] 44% | inhibition [3] -3% | outcome [5] | outcome [6] | outcome [7] | outcome [8]
active: inhibition [2] 56% | growth inhibition [4] 100%

Cc1ccccc1C1CCN(C2CCC(NC(=O)/C=C/c3ccc(C(F)(F)F)cc3F)CC2)CC1 (configuration not stated)
inactive: inhibition [3] -2% | outcome [5] | outcome [6] | outcome [7] | outcome [8]
active: growth inhibition [1] 58% | inhibition [2] 72% | growth inhibition [4] 99%

CCN(CC)CCN(Cc1ccc(-c2ccc(C(F)(F)F)cc2)cc1)C(=O)Cn1c(CCc2cccc(F)c2F)nc(=O)c2cc(F)c(F)cc21
active: growth inhibition [1] 56% | growth inhibition [4] 100%
inactive: inhibition [2] 41% | inhibition [3] -5% | outcome [5] | outcome [6] | outcome [7] | outcome [8]

O=C(NCc1cccc(C(F)(F)F)c1)C(c1cc2ccccc2o1)N1CCN(C(c2ccccc2)c2ccccc2)CC1 (configuration not stated)
inactive: inhibition [2] -4% | inhibition [3] 0% | outcome [5] | outcome [6] | outcome [7] | outcome [8]
active: growth inhibition [1] 80% | growth inhibition [4] 91%
